Results: PubChem BioAssay (Tox21)
Records with an inconclusive call do not appear. Active and inactive are the calls of the source. Unless noted, the call rests on the fitted dose curve; in most records, active means well fitted curve in the direction sought with a large enough effect in the repeat runs; inconclusive means weak or mixed curves; inactive means no such curve, though single readings can be large; an effect the other way counts as inactive or inconclusive.

Assays:
[1] = qHTS assay to identify small molecule antagonists of the glucocorticoid receptor (GR) signaling pathway - cell viability counter screen (AID 720693); further: nearly all actives have a fitted effect of over 55% in size
[2] = qHTS assay for identifying genotoxic compounds that show differential cytotoxicity against isogenic chicken DT40 cell lines with known DNA damage response pathways - Rev3 mutant cell line (AID 743014); further: nearly all actives have a fitted effect of over 55% in size; further: potency means the concentration at half of the fitted maximal effect
[3] = qHTS assay for identifying genotoxic compounds that show differential cytotoxicity against isogenic chicken DT40 cell lines with known DNA damage response pathways - Rad54/Ku70 mutant cell line (AID 743015); further: nearly all actives have a fitted effect of over 60% in size; further: potency means the concentration at half of the fitted maximal effect
[4] = qHTS assay to identify small molecule antagonists of the androgen receptor (AR) signaling pathway - cell viability counter screen (AID 743033; further: nearly all actives have a fitted effect of over 45% in size)
[5] = qHTS assay to identify small molecule antagonists of the androgen receptor (AR) signaling pathway using the MDA cell line - cell viability counter screen (AID 743041; further: nearly all actives have a fitted effect of over 45% in size)
In short: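 Compound exposure lasted 16 h at 37C in MDA-kb2 AR-luc cells stimulated with R1881. Protease-based CellTiter-Fluor reagent was applied for the final 30 min and fluorescence measured.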

[6] = system: thyroid hormone receptor (rat, GH3 cells); experiment: qHTS assay to identify small molecule agonists of the thyroid receptor (TR) signaling pathway (AID 743066; calls by dose curve)
[7] = qHTS assay to identify small molecule antagonists of the estrogen receptor alpha (ER-alpha) signaling pathway - cell viability counter screen (AID 743074; calls by dose curve; further: nearly all actives have a fitted effect of over 45% in size; further: potency means the concentration at half of the fitted maximal effect)
[8] = qHTS assay to identify small molecule antagonists of the estrogen receptor alpha (ER-alpha) signaling pathway using the BG1 cell line - cell viability counter screen (AID 743081);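 further: compound given together with 17beta-estradiol as the ER stimulus; series mostly up to about 70 µM; nearly all actives have a fitted effect of over 45% in size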
[9] = target: Aromatase (Homo sapiens) (UniProt P11511); experiment: qHTS assay to identify aromatase inhibitors (AID 743083); further: nearly all actives have a fitted effect of over 55% in size; further: potency means the concentration at half of the fitted maximal effect
[10] = qHTS assay to identify aromatase inhibitors - cell viability counter screen (AID 743084);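 further: cells stimulated with testosterone during compound exposure; nearly all actives have a fitted effect of over 55% in size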
[11] = qHTS assay to identify small molecule antagonists of the thyroid receptor (TR) signaling pathway - cell viability counter screen (AID 743064); further: nearly all actives have a fitted effect of over 50% in size
In short: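 Rat GH3 pituitary tumor cells stably expressing two TR response elements driving luciferase were plated, rested 4 h, then dosed with library compounds and T3 (1 nM final). After 23.5 h at 37 °C, CellTiter-Fluor was added for 30 min and fluorescence recorded.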

[12] = target: Estrogen receptor (Homo sapiens) (UniProt P03372); experiment: qHTS assay to identify small molecule antagonists of the estrogen receptor alpha (ER-alpha) signaling pathway (AID 743069; active means well fitted curve in the direction sought with a large enough effect in the signal ratio in the repeat runs, not every such curve was filed as active; the % refers to the signal ratio)
In short: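 In this cell-based reporter format, GripTite HEK293 cells harbouring ER-alpha-UAS-bla were grown overnight with 2% charcoal-stripped FBS, dosed with DMSO-dissolved compounds, then challenged with 17beta-estradiol. After 18 hr at 37C, beta-lactamase activity was detected by FRET fluorescence.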

[13] = target: Estrogen receptor (Homo sapiens) (UniProt P03372); experiment: qHTS assay to identify small molecule agonists of the estrogen receptor alpha (ER-alpha) signaling pathway (AID 743075; calls by dose curve)
[14] = target: Estrogen receptor (Homo sapiens) (UniProt P03372); experiment: qHTS assay to identify small molecule agonists of the estrogen receptor alpha (ER-alpha) signaling pathway using the BG1 cell line (AID 743079); further: nearly all actives have a fitted effect of over 20% in size
[15] = qHTS assay to identify small molecule antagonists of the estrogen receptor alpha (ER-alpha) signaling pathway using the BG1 cell line (AID 743080; calls by dose curve;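 further: BG1 cells stimulated with 17beta-estradiol alongside compound; series mostly up to about 70 µM; nearly all actives have a fitted effect of over 25% in size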)
In short: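 Endogenous full-length ER-alpha in BG1-Luc-4E2 cells drives a stably integrated 4×ERE luciferase gene; compounds were tested against 17beta-estradiol over 21.5 h, with luminescence and multiplexed viability fluorescence recorded.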

[16] = qHTS assay to identify small molecule antagonists of the thyroid receptor (TR) signaling pathway (AID 743065); further: nearly all actives have a fitted effect of over 55% in size; further: potency means the concentration at half of the fitted maximal effect
In short: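 GH3.TRE-Luc rat pituitary cells (two TREs driving luciferase) were dosed with compound, then stimulated with 1 nM T3 (final) for 23.5 h at 37 C. ONE-Glo luminescence was the read-out, with CellTiter-Fluor fluorescence as the cytotoxicity counter-screen.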

[17] = target: Androgen receptor (Homo sapiens) (UniProt P10275); experiment: qHTS assay to identify small molecule agonists of the androgen receptor (AR) signaling pathway using the MDA cell line (AID 743040; further: nearly all actives have a fitted effect of over 20% in size)
In short: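 Testing was done with the MDA-kb2 AR-luc line, a human breast carcinoma stably transfected with MMTV-luciferase containing AR and GR response elements. Cells were exposed 16 h at 37C before ONE-Glo luminescence detection.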

[18] = target: Androgen receptor (Homo sapiens) (UniProt P10275); experiment: qHTS assay to identify small molecule antagonists of the androgen receptor (AR) signaling pathway using the MDA cell line (AID 743042; further: nearly all actives have a fitted effect of over 55% in size)
In short: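 MDA-kb2 breast carcinoma cells carrying MMTV-luciferase (AR/GR responsive) were co-treated with compounds and the agonist R1881 for 16 h at 37C. Inhibition read as ONE-Glo luminescence; CellTiter-Fluor fluorescence measured in parallel for cytotoxicity.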

Measured: Potency

Estrogen receptor (Homo sapiens), sequence (P03372 whole entry, looked up): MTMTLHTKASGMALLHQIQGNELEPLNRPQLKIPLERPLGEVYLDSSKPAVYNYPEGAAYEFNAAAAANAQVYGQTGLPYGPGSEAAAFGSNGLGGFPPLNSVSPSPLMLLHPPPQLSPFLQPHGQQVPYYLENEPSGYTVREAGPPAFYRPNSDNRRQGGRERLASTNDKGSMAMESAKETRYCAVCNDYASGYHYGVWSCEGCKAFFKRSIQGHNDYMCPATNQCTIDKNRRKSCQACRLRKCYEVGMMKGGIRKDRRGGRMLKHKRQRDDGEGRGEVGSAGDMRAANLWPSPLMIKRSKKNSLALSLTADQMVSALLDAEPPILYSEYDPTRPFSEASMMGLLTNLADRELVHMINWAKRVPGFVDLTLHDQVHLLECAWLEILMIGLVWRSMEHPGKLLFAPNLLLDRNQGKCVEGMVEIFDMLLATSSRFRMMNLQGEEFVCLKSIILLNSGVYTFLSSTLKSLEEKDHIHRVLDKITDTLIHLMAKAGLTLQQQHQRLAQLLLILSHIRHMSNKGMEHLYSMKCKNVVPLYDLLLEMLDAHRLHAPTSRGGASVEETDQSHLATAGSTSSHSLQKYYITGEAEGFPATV
Aromatase (Homo sapiens), sequence (P11511 whole entry, looked up): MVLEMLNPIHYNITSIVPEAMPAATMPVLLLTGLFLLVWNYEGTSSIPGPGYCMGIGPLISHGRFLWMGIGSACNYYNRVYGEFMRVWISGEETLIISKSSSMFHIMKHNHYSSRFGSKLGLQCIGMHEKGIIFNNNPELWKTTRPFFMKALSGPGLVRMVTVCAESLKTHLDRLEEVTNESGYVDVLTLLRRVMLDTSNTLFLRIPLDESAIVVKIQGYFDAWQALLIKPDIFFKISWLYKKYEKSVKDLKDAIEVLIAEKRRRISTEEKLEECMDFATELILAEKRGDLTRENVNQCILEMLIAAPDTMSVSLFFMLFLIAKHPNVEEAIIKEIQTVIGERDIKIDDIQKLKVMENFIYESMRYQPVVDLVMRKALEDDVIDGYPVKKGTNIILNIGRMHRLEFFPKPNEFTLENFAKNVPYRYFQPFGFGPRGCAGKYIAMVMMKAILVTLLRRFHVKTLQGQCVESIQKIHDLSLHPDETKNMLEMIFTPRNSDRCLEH
Androgen receptor (Homo sapiens), sequence (P10275 whole entry, looked up): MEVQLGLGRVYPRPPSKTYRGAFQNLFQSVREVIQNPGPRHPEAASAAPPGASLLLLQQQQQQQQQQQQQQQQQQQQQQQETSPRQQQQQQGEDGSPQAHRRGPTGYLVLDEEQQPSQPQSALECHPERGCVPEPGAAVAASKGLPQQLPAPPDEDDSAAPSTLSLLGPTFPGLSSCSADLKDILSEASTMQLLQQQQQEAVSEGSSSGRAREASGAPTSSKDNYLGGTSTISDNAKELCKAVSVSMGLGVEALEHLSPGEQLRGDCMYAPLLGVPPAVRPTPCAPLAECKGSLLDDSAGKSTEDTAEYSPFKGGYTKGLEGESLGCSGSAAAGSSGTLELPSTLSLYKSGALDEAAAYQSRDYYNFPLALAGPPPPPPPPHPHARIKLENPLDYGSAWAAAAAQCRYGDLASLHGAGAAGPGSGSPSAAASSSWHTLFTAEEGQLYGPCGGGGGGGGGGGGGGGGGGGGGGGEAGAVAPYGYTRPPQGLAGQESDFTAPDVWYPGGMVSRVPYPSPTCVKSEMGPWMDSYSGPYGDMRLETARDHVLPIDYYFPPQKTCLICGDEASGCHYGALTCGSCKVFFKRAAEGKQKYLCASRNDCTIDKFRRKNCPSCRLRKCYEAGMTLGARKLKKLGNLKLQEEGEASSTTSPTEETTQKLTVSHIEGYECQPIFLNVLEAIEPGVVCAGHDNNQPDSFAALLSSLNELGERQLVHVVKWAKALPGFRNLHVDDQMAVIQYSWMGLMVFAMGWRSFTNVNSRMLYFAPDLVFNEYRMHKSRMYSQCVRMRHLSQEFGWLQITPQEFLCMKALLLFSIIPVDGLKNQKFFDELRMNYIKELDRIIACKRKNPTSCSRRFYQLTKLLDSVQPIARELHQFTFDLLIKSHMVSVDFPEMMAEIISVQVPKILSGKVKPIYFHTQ

C1CCCCC1
inactive: [1] | [2] | [3] | [4] | [5] | [6] | [7] | [8] | [9] | [10]

N[C@@H](Cc1cc(I)c(O)c(I)c1)C(=O)O
not listed: [7] | [8] | [16] | [17] | [18]
inactive: all other assays above

NC(=O)c1ccccc1[N+](=O)[O-]
not listed: [11] | [17] | [18]
inactive: all other assays above

CNCc1ccc(NC(=O)c2c[nH]c3c2C(=O)CCC3)cc1
inactive: [1] | [4] | [5] | [16] | [6] | [7] | [8] | [9] | [10]
active: [2] 54.5 µM | [3] 54.5 µM

CCNc1nc(N)nc(Cl)n1
inactive: [1] | [2] | [3] | [4] | [5] | [16] | [7] | [8]

CC(=O)OC(C)C[N+](C)(C)C (centres undefined)
not listed: [4] | [6] | [16] | [17] | [18]
inactive: all other assays above

COc1ccc(C(=O)NCc2ccc(OCCN(C)C)cc2)cc1OC
not listed: [11] | [15] | [17] | [18]
inactive: all other assays above

Cc1ccc2nc(N)[nH]c(=O)c2c1Sc1ccncc1
active: [2] 0.944 µM | [3] 0.596 µM | [16] 8.41 µM | [7] 3.01 µM | [9] 9.44 µM
inactive: [1] | [4] | [5] | [6] | [8] | [10]

Nc1c(Cl)cc(Cl)cc1[N+](=O)[O-]
not listed: [2] | [3] | [9] | [11]
inactive: all other assays above

CCN(CC)CCOC(=O)C(c1ccccc1)c1ccccc1
inactive: [1] | [4] | [5] | [6] | [8] | [9] | [10]

CCCCCCCC/C=C\CCCCCCCC(=O)OCCO
active: [2] 81 µM | [3] 72.2 µM
not listed: [1] | [11] | [16] | [17] | [18]
inactive: all other assays above
